According to PubChem BioAssay (Tox21):
Results filed as inconclusive are left out. The source made the active and inactive calls. Unless noted, calls come from the whole dose curve; as a rule, active = well fitted curve in the direction sought with a large enough effect in the repeat runs; inconclusive = weak or mixed curves; inactive = no such curve, though single readings can be large; an effect the other way counts as inactive or inconclusive.

Experiments:
[1] = qHTS assay to identify small molecule agonists of the androgen receptor (AR) signaling pathway in the presence of an antagonist - cell viability counter screen (AID 1259379);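 note: MDA-kb2 human breast cancer cells carrying an MMTV luciferase reporter; series mostly up to about 92 µM; nearly all actives have a fitted effect of over 25% in size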
How it was run: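 Cells: MDA-kb2 (MMTV-luc, AR and GR elements), 3,000/well, 5 hr settle. Added: nilutamide 3.0uM final, then compounds (15 conc.). Incubation: 16 hr, 37C, no CO2. Read-out: CellTiter-Fluor, 1 hr, fluorescence.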

[2] = qHTS assay to identify small molecule agonists of the estrogen receptor beta (ER-beta) signaling pathway - cell viability counter screen (AID 1259380); note: nearly all actives have a fitted effect of over 30% in size
How it was run: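 HEK293T ER-beta-UAS-bla; 2% CS-FBS; 6 hr pre-plate, 16 hr cpd at 37C/5% CO2; LiveBLAzer read first, then CellTiter-Glo 30 min RT, luminescence.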

[3] = qHTS assay to identify small molecule antagonists of the estrogen receptor beta (ER-beta) signaling pathway - cell viability counter screen (AID 1259382);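 note: HEK293T cells carrying ER-beta-UAS-bla reporter stimulated with estradiol; series mostly up to about 92 µM; nearly all actives have a fitted effect of over 55% in size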
How it was run: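 Cells: ER-beta-UAS-bla HEK293T, 2,000/well, 2% CS-FBS, 6 hr settle. Cpd + E2 (1nM final), 16 hr, 37C/5% CO2. Bla FRET substrate 2 hr RT, then CellTiter-Glo 30 min RT, luminescence.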

[4] = qHTS assay to identify small molecule agonists or antagonists of the thyroid stimulating hormone receptor (TSHR) signaling pathway - wild type cell line counter screen (AID 1259384; calls by dose curve)
How it was run: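 Counter screen in untransfected Hek293: compounds (15-point titration, triplicate) plus phosphodiesterase inhibitor Ro20-1724 added after 18 h plating; 30 min RT. Intracellular cAMP via competitive d2/cryptate immunoassay, 1 h incubation.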

[5] = molecular target: Thyrotropin receptor (Homo sapiens) (UniProt P16473); assay: qHTS assay to identify small molecule antagonists of the thyroid stimulating hormone receptor (TSHR) signaling pathway (AID 1259385; calls by dose curve; note: nearly all actives have a fitted effect of over 20% in size)
Sequence of Thyrotropin receptor (Homo sapiens) (P16473 whole entry, looked up): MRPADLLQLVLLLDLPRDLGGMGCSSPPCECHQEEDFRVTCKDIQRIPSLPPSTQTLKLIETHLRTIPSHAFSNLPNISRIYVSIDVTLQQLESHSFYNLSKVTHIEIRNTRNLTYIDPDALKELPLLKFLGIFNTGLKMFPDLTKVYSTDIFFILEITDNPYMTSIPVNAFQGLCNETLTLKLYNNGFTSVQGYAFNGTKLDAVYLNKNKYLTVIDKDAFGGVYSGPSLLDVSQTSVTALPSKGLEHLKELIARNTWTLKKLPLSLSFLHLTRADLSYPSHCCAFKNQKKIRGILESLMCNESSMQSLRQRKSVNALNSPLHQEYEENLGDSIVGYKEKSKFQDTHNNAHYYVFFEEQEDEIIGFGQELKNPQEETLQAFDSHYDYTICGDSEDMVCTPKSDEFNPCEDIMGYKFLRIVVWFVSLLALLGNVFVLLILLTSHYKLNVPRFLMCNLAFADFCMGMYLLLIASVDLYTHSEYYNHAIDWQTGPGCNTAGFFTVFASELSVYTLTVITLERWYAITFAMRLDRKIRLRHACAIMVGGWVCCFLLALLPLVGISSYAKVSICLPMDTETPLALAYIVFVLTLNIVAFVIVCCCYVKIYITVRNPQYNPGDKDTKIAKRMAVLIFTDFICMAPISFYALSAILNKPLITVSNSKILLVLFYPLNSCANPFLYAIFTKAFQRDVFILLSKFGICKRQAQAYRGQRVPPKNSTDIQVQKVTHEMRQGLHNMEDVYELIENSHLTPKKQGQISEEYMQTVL
How it was run: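 Antagonist mode: compound-treated TSHR-expressing HEK293 cells were stimulated with 1.5 ng/mL TSH (final) in presence of Ro20-1724 for 30 min at RT. HTRF cAMP detection after 1 h; each compound tested at 15 concentrations, triplicate.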

[6] = qHTS assay to identify small molecule agonists of the estrogen receptor alpha (ER-alpha) signaling pathway in the presence of an antagonist - cell viability counter screen (AID 1259386);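 note: series mostly up to about 92 µM; cells exposed to compounds for 22 h at 37 °C before the viability read; nearly all actives have a fitted effect of over 30% in size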
How it was run: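 VM7Luc4E2, stripped-serum pre-culture 5 d; 24hr plating; +ICI-182,780 10.0nM final; cpds 15 conc, 22hr, 37C/5% CO2; CellTiter-Fluor added at 21hr, fluorescence 1hr later.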

[7] = molecular target: Progesterone receptor (Homo sapiens) (UniProt P06401); assay: qHTS assay to identify small molecule antagonists of the progesterone receptor (PR) signaling pathway (AID 1346795; active = well fitted inhibition curve with a large enough effect in the signal ratio in the repeat runs, not every such curve was filed as active; the % refers to the signal ratio)
Sequence of Progesterone receptor (Homo sapiens) (P06401 whole entry, looked up): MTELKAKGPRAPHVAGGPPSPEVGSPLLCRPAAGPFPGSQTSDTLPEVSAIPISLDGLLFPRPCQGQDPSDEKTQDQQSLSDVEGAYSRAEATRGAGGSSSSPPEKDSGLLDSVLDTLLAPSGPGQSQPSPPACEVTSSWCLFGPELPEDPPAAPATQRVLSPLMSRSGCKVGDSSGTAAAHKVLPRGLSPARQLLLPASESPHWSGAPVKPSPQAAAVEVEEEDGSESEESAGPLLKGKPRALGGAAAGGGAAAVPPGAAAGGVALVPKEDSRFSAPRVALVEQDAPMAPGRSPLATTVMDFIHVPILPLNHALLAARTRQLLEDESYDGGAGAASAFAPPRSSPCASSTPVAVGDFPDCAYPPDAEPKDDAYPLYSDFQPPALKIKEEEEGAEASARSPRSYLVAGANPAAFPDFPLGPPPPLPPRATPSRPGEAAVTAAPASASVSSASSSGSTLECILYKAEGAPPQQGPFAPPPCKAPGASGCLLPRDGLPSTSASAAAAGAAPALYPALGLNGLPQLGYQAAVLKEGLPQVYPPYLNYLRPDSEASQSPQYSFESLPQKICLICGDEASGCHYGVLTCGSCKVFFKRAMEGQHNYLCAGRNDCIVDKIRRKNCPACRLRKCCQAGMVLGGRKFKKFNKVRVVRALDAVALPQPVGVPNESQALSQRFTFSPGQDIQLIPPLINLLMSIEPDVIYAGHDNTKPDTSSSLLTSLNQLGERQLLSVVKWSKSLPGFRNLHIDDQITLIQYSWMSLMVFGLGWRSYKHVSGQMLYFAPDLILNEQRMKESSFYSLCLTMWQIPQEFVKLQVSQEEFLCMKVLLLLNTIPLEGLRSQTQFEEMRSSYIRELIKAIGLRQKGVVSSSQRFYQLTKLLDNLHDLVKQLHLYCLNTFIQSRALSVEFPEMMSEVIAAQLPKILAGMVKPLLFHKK
How it was run: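 Inhibition of R5020-induced (1 nM final) beta-lactamase reporter signal in PR-UAS-bla HEK293T cells was scored by FRET fluorescence after overnight (16 hr) compound treatment.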

[8] = qHTS assay to identify small molecule agonists of the progesterone receptor (PR) signaling pathway - cell viability counter screen (AID 1346799; calls by dose curve; note: nearly all actives have a fitted effect of over 45% in size)
How it was run: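 Cytotoxicity in PR-bla HEK293T cells: 16 h compound, 37C; CellTiter-Glo added post-FRET read; luminescence after 30 min RT.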

[9] = qHTS assay to identify small molecule antagonists of the TGF-beta/Smad signaling pathway - cell viability counter screen (AID 1346824); note: nearly all actives have a fitted effect of over 50% in size
How it was run: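 Cytotoxicity counter-screen run in the same wells as the beta-lactamase Smad reporter read: CellTiter-Glo luminescence after 30 min at room temperature. HEK 293T SBE-bla cells had 5 hr compound exposure at 37 C with TGF-beta1 (0.25 ng/mL stock).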

[10] = qHTS assay to identify small molecule agonists of the TGF-beta/Smad signaling pathway - cell viability counter screen (AID 1346829); note: top concentration of the series differs between compounds; nearly all actives have a fitted effect of over 45% in size
How it was run: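 Same-well cytotoxicity: CellTiter-Glo added after the 2 hr room-temperature beta-lactamase substrate step, luminescence measured 30 min later; cells had 5 hr of compound at 37 C.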

[11] = qHTS assay to identify small molecule agonists of the TGF-beta/Smad signaling pathway (AID 1346859; active = well fitted activation curve with a large enough effect in the signal ratio in the repeat runs, not every such curve was filed as active; the % refers to the signal ratio; note: series mostly up to about 77 µM)
How it was run: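 Stable Smad binding element-beta-lactamase HEK 293T cells; 5 hr compound exposure at 37 C under 5% CO2; 2 hr room-temperature substrate step; fluorescence excited at 405 nm, collected at 460 nm and 530 nm.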

[12] = molecular target: Thyrotropin-releasing hormone receptor (Homo sapiens) (UniProt P34981); assay: qHTS assay to identify small molecule antagonists of the thyrotropin-releasing hormone receptor (TRHR) signaling pathway (AID 1346877; active = well fitted inhibition curve with a large enough effect in the repeat runs, not every such curve was filed as active; note: series mostly up to about 51 µM)
Sequence of Thyrotropin-releasing hormone receptor (Homo sapiens) (P34981 whole entry, looked up): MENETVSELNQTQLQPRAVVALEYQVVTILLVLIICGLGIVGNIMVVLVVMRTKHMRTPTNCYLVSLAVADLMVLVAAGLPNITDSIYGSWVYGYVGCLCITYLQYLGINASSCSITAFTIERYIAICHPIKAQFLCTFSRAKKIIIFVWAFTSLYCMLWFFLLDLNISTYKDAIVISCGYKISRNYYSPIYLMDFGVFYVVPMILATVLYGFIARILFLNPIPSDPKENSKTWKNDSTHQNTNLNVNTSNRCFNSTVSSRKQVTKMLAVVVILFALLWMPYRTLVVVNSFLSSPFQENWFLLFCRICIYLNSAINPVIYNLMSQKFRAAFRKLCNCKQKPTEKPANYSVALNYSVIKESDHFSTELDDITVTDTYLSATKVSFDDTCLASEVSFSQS
How it was run: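 Intracellular calcium fluorescence, read kinetically every second over 3 min, reports TRH-evoked signalling in HEK293 cells carrying TRHR. Test compounds were added 5 min ahead of a 1 nM TRH challenge.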

[13] = molecular target: Thyrotropin-releasing hormone receptor (Homo sapiens) (UniProt P34981); assay: qHTS assay to identify small molecule agonists of the thyrotropin-releasing hormone receptor (TRHR) signaling pathway (AID 1346891; calls by dose curve;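 note: HEK293 cells expressing TRHR with calcium dye readout; series mostly up to about 58 µM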)
How it was run: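 In 1536-format, 1500 TRHR-Hek293 cells per well grew 18 h, took up calcium dye for 2 h at 37 °C, received compound, and were read kinetically; 15-point titrations, triplicates.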

[14] = molecular target: Estrogen receptor beta (Homo sapiens) (UniProt Q92731); assay: qHTS assay to identify small molecule agonists of the estrogen receptor beta (ER-beta) signaling pathway (AID 1259377; active = well fitted activation curve with a large enough effect in the signal ratio in the repeat runs, not every such curve was filed as active; the % refers to the signal ratio)
Sequence of Estrogen receptor beta (Homo sapiens) (Q92731 whole entry, looked up): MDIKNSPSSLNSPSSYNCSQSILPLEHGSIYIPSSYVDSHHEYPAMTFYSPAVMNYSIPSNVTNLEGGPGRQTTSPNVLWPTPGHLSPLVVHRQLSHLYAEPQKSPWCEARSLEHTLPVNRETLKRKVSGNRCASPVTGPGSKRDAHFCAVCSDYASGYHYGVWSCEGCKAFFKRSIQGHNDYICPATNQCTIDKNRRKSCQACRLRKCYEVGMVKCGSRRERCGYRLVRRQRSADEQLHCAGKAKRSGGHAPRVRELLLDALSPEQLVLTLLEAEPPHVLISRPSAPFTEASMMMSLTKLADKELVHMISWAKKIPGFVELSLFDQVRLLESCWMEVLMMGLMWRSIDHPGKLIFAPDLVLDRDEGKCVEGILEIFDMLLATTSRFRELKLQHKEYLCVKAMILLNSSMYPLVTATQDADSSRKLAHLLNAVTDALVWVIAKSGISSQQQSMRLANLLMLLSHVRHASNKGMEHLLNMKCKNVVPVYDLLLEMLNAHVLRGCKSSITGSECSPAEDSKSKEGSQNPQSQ
How it was run: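 In HEK293T cells bearing a UAS-beta-lactamase reporter under ER-beta control, DMSO-delivered compounds were incubated for 16 hr at 37C. Activity was detected as fluorescence 2 hours after LiveBLAzer B/G FRET substrate addition.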

[15] = molecular target: Estrogen receptor beta (Homo sapiens) (UniProt Q92731); assay: qHTS assay to identify small molecule antagonists of the estrogen receptor beta (ER-beta) signaling pathway (AID 1259378; active = well fitted inhibition curve with a large enough effect in the signal ratio in the repeat runs, not every such curve was filed as active; the % refers to the signal ratio)
How it was run: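 Antagonist mode: compounds added to beta-lactamase reporter HEK293T ER-beta-UAS cells stimulated with E2 (1nM final), 16 hr at 37C. LiveBLAzer B/G FRET substrate, 2 hours room temperature, fluorescence read-out.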

[16] = molecular target: Progesterone receptor (Homo sapiens) (UniProt P06401); assay: qHTS assay to identify small molecule agonists of the progesterone receptor (PR) signaling pathway (AID 1346784; calls by dose curve; note: nearly all actives have a fitted effect of over 30% in size; note: potency is the fitted concentration of half-maximal effect)
How it was run: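 Using charcoal-stripped serum (2%) to limit endogenous steroids, PR-UAS-bla HEK 293T cells received compounds for 16 hr at 37C after 6 hr plating; beta-lactamase FRET fluorescence was recorded following 2 hr substrate loading at room temperature.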

[17] = qHTS assay to identify small molecule antagonists of the progesterone receptor (PR) signaling pathway - cell viability counter screen (AID 1346798); note: series mostly up to about 92 µM; nearly all actives have a fitted effect of over 50% in size
How it was run: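 ATP content as viability readout: CellTiter-Glo luminescence, 30 min room temperature, in PR-UAS-bla HEK293T cells after 16 hr compound/R5020 treatment at 37C and 5% CO2.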

[18] = molecular target: Estrogen receptor (Homo sapiens) (UniProt P03372); assay: qHTS assay to identify small molecule agonists of the estrogen receptor alpha (ER-alpha) signaling pathway in the presence of an antagonist (AID 1259383; calls by dose curve; note: top concentration of the series differs between compounds; nearly all actives have a fitted effect of over 15% in size)
Sequence of Estrogen receptor (Homo sapiens) (P03372 whole entry, looked up): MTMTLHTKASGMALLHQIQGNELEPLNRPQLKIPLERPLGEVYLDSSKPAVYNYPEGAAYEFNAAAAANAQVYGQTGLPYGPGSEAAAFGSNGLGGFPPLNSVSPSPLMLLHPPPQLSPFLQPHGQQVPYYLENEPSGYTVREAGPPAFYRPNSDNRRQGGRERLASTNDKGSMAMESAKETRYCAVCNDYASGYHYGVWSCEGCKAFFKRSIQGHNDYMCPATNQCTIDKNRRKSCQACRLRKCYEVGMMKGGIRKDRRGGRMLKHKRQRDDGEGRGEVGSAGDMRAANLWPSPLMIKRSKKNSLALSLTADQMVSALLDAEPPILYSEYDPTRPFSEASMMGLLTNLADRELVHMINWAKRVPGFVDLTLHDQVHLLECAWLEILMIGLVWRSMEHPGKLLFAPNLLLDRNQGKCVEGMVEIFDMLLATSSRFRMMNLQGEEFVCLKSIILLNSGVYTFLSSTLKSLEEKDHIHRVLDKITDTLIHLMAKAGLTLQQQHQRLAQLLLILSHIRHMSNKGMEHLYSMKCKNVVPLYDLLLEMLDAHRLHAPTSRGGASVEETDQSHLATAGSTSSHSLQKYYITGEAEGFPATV
How it was run: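 VM7Luc4E2, endog. ER-alpha + 4×ERE-luc; charcoal-stripped FBS, phenol red-free, 5 d; 24hr plating; +10.0nM ICI-182,780 (final); cpds 15 conc, 22hr, 37C/5% CO2; ONE-Glo luminescence.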

Measured: Potency

CCCC(C)C(=O)OCC (configuration not stated)
inactive: [1] | [2] | [3] | [4] | [5] | [6] | [7] | [8] | [9] | [10] | [11] | [12] | [13]

CC(=O)Nc1ccc(OCC(O)CNC(C)C)cc1 (configuration not stated)
inactive: [14] | [15] | [3] | [4] | [5] | [6] | [16] | [7] | [17] | [8] | [9] | [10] | [11] | [12] | [13]

CN(C)CCCCCCN(C)C
inactive: [14] | [15] | [2] | [3] | [4] | [5] | [6] | [7] | [17] | [8] | [9] | [10] | [11] | [12] | [13]

CC(C)=CCC/C(C)=C/C#N
inactive: [1] | [3] | [4] | [6] | [16] | [7] | [8] | [9] | [11] | [12] | [13]

CCCOC(=O)CC
inactive: [14] | [15] | [2] | [3] | [4] | [5] | [6] | [16] | [17] | [10] | [11]

O=C(O)CCCC[P+](c1ccccc1)(c1ccccc1)c1ccccc1
inactive: [1] | [2] | [3] | [4] | [5] | [6] | [16] | [7] | [17] | [8] | [9] | [10]

CCCc1nn(C)c2c(=O)[nH]c(-c3cc(S(=O)(=O)N4CCN(C)CC4)ccc3OCC)nc12
active: [16] 13.3 µM
inactive: [1] | [3] | [4] | [6] | [7] | [17] | [8] | [9] | [10] | [11] | [12]

CN1[C@@H]2CC[C@H]1CC(OC(=O)C(O)c1ccccc1)C2 (some centres not stated)
inactive: [1] | [2] | [3] | [18] | [4] | [5] | [6] | [16] | [7] | [17] | [8] | [10] | [11] | [12] | [13]

CC(=O)c1ccccc1[N+](=O)[O-]
inactive: [14] | [15] | [2] | [3] | [4] | [5] | [6] | [16] | [17] | [8] | [9] | [11] | [13]
